Compound activity (PubChem)
This is a sample that favours compounds with a hit; in the whole collection about 7.5% have one here.
Rab9 prom act: activates the Rab9 promoter. Huh7 Rab9 promoter-luciferase reporter, luminescence, 24 h. Potency, µM (series often up to 9.22 µM), actives largely listed as activators. hit rate 2.8% among 320,000; further: nearly all actives have a fitted effect of over 60% in size
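Luminescence from Amplite-detected luciferase (10 minutes, ambient) reports Rab9 promoter activation. Before that, stable Rab9-luciferase Huh7 cells (1500/well, reduced-serum OP-MEM I plus 10% FBS) were exposed to compound for 24 hours at 37C.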
NPC1 promoter act: activators of NPC1 promoter; Huh7 NPC1 promoter luciferase reporter, 24 h; Potency, µM (highest dose often 9.22 µM), hits mostly activators; hit rate 2.4% among 320,000; AID 485313; further: nearly all actives have a fitted effect of over 60% in size
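Luminescence from an NPC1 promoter-driven luciferase reporter in stably transfected Huh7 cells was measured after 24 h compound treatment at 37 °C, followed by 10 min ambient incubation with luciferase detection reagent.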
ELG1 genotoxic: genotoxicity induction in ELG1-luciferase HEK293T cells. HEK293T ELG1-luciferase reporter, luminescence, 16 h. Potency, µM (series often up to 46 µM), hits mostly activators. hit rate 1.3% among 330,000; further: nearly all actives have a fitted effect of over 60% in size
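Step 1: seed 2,000 HEK293T ELG1-luciferase cells per well. Step 2: add compound or DMSO, incubate 16 hr at 37 °C. Step 3: ONE-Glo, 30 min at room temperature, read luminescence.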
Luc counter: counter-screen: inhibitors of Kinase-Glo firefly luciferase | hit rate 0.28% among 200,000 | Kinase-Glo luciferase, ATP luminescence, 8 min | Potency, µM (highest dose often 38.3 µM), hits mostly inhibitors | AID 1379 | Q27757; further: nearly all actives have a fitted effect of over 60% in size
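Substrate mix (final 50 mM imidazole pH 7.2, 50 mM KCl, 7 mM MgCl2, 10 uM ATP, 0.01% Tween 20, 0.05% BSA) plus pin-tool compound, then Kinase-Glo detection mix; 8 min ambient, luminescence read.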
SMN2 splice enh: increases expression of the SMN2 splice variant; HEK293 SMN2-luciferase splicing reporter, luminescence, 30-36 h; Potency, µM (titrated, usually from 46.1 µM), most hits filed as activators; hit rate 2.8% among 210,000; further: nearly all actives have a fitted effect of over 55% in size
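qHTS luciferase splicing reporter: luminescence rises when SMN2 exon 7 is included in transfected HEK293 cells. Compound exposure lasted 30-36 h at 37C, with 4.5 mM final sodium butyrate as control, followed by a ONE-Glo read.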
FLuc modulator: counter-screen for miR-21 project: firefly luciferase inhibitors or activators; hit rate 6.9% among 360,000; Potency, µM (highest dose often 57.5 µM), usual class: inhibitors; purified FLuc, Km substrates, luminescence inhibition; P08659; further: nearly all actives have a fitted effect of over 55% in size
Target sequence (P08659 whole entry, looked up): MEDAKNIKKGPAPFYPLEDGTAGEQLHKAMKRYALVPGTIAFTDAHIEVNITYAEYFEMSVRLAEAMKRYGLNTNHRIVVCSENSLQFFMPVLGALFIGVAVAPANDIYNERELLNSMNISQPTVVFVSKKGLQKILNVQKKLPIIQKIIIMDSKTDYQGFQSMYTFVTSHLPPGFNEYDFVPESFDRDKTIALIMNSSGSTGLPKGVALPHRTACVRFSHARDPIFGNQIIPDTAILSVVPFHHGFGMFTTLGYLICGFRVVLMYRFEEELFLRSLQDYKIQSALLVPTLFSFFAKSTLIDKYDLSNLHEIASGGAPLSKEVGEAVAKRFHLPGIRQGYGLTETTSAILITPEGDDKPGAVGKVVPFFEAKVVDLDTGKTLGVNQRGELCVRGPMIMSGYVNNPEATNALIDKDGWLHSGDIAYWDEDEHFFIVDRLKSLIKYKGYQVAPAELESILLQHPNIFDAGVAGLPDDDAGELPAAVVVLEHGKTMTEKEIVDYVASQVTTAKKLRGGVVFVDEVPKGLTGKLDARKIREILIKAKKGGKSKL
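Purified P. pyralis luciferase (10nM final) with 10uM D-luciferin and 10uM ATP (Km levels) in 50mM Tris acetate pH 7.5, 10mM Mg acetate, 0.01% Tween-20, 0.05% BSA; qHTS 6-point titration, ~60 µM downward; luminescence read.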
Large screens that a line does not name were inactive. The call rests on the fitted dose curve; in most records, active means well fitted curve in the direction sought with a large enough effect; inconclusive means small, poorly fitted or top-dose-only effect, or another doubt; inactive means no such curve, though single readings can be large; an effect the other way counts as inactive or inconclusive.

CCCN(CCC)C(=O)c1cc2c(=O)n3cccc(C)c3nc2n1C	none (no result: Rab9 prom act, NPC1 promoter act, ELG1 genotoxic, Luc counter, SMN2 splice enh)
O=c1cc(C(F)(F)F)[nH]c2ccc(OC(F)(F)F)cc12	FLuc modulator 21.3µM (no result: Luc counter, SMN2 splice enh)
O=c1nc(N/N=C/C=C/c2ccccc2)cn[nH]1	Rab9 prom act 0.355µM, NPC1 promoter act 0.501µM, ELG1 genotoxic 2.06µM, FLuc modulator 4.78µM (no result: Luc counter, SMN2 splice enh)
Cn1c(C2CCCCC2)nc2cc(N)ccc21	none (no result: Luc counter, SMN2 splice enh)
O=C(CCc1nnc(CCCc2ccccc2)o1)NCCCC1CCCC1	Rab9 prom act inconclusive, FLuc modulator inconclusive (no result: SMN2 splice enh)
COc1cc(/C=C2/SC(=S)N(CC(=O)O)C2=O)ccc1OC(=O)c1ccco1	FLuc modulator 7.6µM (no result: Luc counter, SMN2 splice enh)
CCOc1ccc(C(=O)/C=C/c2ccc(OC)c(OC)c2)cc1	FLuc modulator 16.9µM
CCN1CCCC1CNC(=O)c1ccc2c(c1)NC(=O)/C(=C\c1ccc(C)cc1)S2 (stereo not given)	ELG1 genotoxic inconclusive, FLuc modulator 21µM (no result: Luc counter, SMN2 splice enh)
O=C(O)C(Cc1ccccc1)N1C(=O)/C(=C/C=C/c2ccco2)SC1=S (stereo not given)	FLuc modulator inconclusive (no result: Luc counter, SMN2 splice enh)
CN1CCN(c2ccc(NC(=O)c3ccc(-c4ccc(Br)cc4)o3)cc2)CC1	FLuc modulator inconclusive
CCCCN(C)CCNC(=O)c1ccc(Cn2c(=O)[nH]c3cc(OC)c(OC)cc3c2=O)cc1	none (no result: Rab9 prom act, NPC1 promoter act, ELG1 genotoxic, Luc counter)
CCN(CC)CCCNC(=O)c1ccc2c3n(nc2c1)-c1ccc(Cl)cc1CO3	Rab9 prom act 0.89µM, NPC1 promoter act inconclusive, ELG1 genotoxic inconclusive, FLuc modulator inconclusive (no result: Luc counter, SMN2 splice enh)
